The subject of test [1] is HT29 RNF43 G659fs (RNF43 659mut, CRISPR-edited). In words: cell viability activity relative to DMSO (negative = inhibition); higher = more viable cells (less growth inhibition). To be noted: 5 µM; 96 h. How it is done: (§1)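 Broad Repurposing Library primary screen at a single dose of 5 uM. HT29 sg-Ctrl and HT29 RNF43 G659fs CRISPR-edited isogenic cells were seeded at 2500 cells/well in 384-well plates in duplicate and treated for 96 h. Viability was read by CellTiter-Glo and reported as % activity relative to DMSO, with MG132 as the positive control (negative = growth inhibition).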

Test [2] relates to HT29 sg-Ctrl (RNF43 wildtype). The description is as above. To be noted: 5 µM; 96 h. The protocol:
as §1

Each structure is given as a SMILES string.

For the molecule `C=C1C(=O)CC2CC3OC3(C)CCC3OC3(C)C[C@H](OC(C)=O)C1C2(C)C` (some centres not stated), the cell viability activity in test [1] is -28.6%; in test [2], -25.5%.
The corresponding values for `O=C(NNc1nc2cc(F)ccc2n2cccc12)c1cnccn1` are -82.8% and -88.3%.
The corresponding values for `O=C(/C=C\n1cnc(-c2cc(C(F)(F)F)cc(C(F)(F)F)c2)n1)N1CC(F)(F)C1` are -72.2% and -68%.
The corresponding values for `CCOc1cc2ncc(C#N)c(Nc3ccc(F)c(Cl)c3)c2cc1NC(=O)/C=C/CN(C)C` are -77.4% and -78.7%.
On to `Cc1c(C2CCN(CCc3ccccc3)CC2)noc1-c1ccc(Cl)cc1`, for which the cell viability activity in test [1] is -38%; in test [2], -39.7%.
Consider `Cc1cc(Nc2cc(N3CCN(C)CC3)nc(Sc3ccc(NC(=O)C4CC4)cc3)n2)n[nH]1`, for which the cell viability activity in test [1] is -22.2%; in test [2] it was -38.2%.
As for `OC1(c2ccc(Cl)c(C(F)(F)F)c2)CCN(CCCC(c2ccc(F)cc2)c2ccc(F)cc2)CC1`, the cell viability activity is -83% in test [1] and -60.6% in test [2].
Turning to `CCN(c1cc(C#CCN2CCOCC2)cc(C(=O)NCc2c(C)cc(C)[nH]c2=O)c1C)[C@H]1CC[C@H](N(C)CCOC)CC1`, the results for the cell viability activity in test [1] and in test [2] were -37.5% and -35.6%, respectively.
As to `CC(C)Nc1cc(-c2c[nH]c(C(=O)N[C@H](CO)c3cccc(Cl)c3)c2)c(Cl)cn1`, the cell viability activity in test [1] was -71.1%; in test [2], -78.7%.
The corresponding values for `CCCCCCCCc1ccc(CCC(N)(CO)CO)cc1` are -97.8% and -94.1%.
The corresponding values for `CCN(CC)CCOc1ccc(Nc2ncc3cc(-c4c(Cl)cccc4Cl)c(=O)n(C)c3n2)cc1` are -86.7% and -80.3%.
The corresponding values for `O=C(c1cccc(Cl)c1F)N1CCN(Cc2cccc(Nc3nccs3)n2)CC1` are -27.7% and -25.6%.
Regarding `CCCCC/N=c1\ccn(Cc2ccccc2)c2ccccc12`, the figures for the cell viability activity in test [1] and in test [2] were -62.5% and -45.4%, respectively.
The corresponding values for `Cc1cccc(/C=N/Nc2cc(N3CCOCC3)n3nc(-c4ccncc4)cc3n2)c1` are -56.4% and -51.8%.
The corresponding values for `O=C1NCCN1CCN1CCC(c2cn(-c3ccc(F)cc3)c3ccc(Cl)cc23)CC1` are -93.7% and -83.7%.
The corresponding values for `CSc1ccccc1Nc1nc(N2CCNCC2)nc2c(NCC3CC3)ncnc12` are -95.8% and -94.6%.

The values above are taken from the supplement of paper PMC9177965.
